# Screening results as filed in PubChem.
# FLuc counter = qHTS profiling assay for firefly luciferase inhibitor/activator using purifed enzyme and Km concentrations of substrates (counterscreen for miR-21 project); Luciferin 4-monooxygenase (Photinus pyralis), P08659; purified FLuc, Km substrates, luminescence inhibition; Potency, µM (series often up to 57.5 µM), for inactives: at the highest dose activity change, negative = inhibition, hits mostly inhibitors; 360,000 compounds, 6.9% hits;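 further: plate controls were vehicle for no effect and reference inhibitor for full effect; nearly all actives have a fitted effect of over 55% in size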
# Target sequence (P08659 whole entry, looked up): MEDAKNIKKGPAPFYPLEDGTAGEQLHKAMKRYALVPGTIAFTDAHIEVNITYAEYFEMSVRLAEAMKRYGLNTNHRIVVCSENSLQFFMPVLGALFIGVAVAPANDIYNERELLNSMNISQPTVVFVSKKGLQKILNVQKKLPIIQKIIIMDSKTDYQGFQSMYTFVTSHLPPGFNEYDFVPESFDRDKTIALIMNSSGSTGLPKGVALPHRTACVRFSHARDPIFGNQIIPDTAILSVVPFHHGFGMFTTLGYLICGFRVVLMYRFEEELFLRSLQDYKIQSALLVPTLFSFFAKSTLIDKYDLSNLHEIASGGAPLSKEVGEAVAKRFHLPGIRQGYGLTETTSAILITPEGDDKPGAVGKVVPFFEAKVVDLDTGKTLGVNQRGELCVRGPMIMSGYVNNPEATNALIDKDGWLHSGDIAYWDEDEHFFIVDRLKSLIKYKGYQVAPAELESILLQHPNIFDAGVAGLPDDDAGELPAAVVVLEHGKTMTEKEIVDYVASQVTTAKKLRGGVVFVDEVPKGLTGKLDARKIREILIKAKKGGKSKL
#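 Biochemical qHTS of compounds, final roughly 60 µM downward over six points, against 10 nM purified firefly luciferase using Km concentrations of substrates (10 uM D-luciferin, 10 uM ATP) in Tris acetate pH 7.5 buffer; luminescence output.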
# KinaseGlo FLuc = Counterscreen for Luciferase (Kinase-Glo TM) Inhibition; Luciferin 4-monooxygenase (Photuris pensylvanica), Q27757; Kinase-Glo luciferase, ATP luminescence, 8 min; Potency, µM (top dose mostly 38.3 µM), for the others: top-dose activity change, negative = inhibition, most hits filed as inhibitors; 200,000 compounds, 0.28% hits; AID 1379, 2008; further: on the % scale 0 is the no-effect control and ±100 the full control effect; nearly all actives have a fitted effect of over 60% in size
#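 Recombinant Kinase-Glo luciferase, 10 uM ATP (linear range), luciferin; imidazole pH 7.2 / KCl / MgCl2 / Tween / BSA buffer; 8 min RT; luminescence.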
# NPC1 prom act = qHTS Assay for NPC1 Promoter Activators; Huh7 NPC1 promoter luciferase reporter, 24 h; Potency, µM (highest dose often 9.22 µM), inactives show at the highest dose activation, hits mostly activators; 320,000 compounds, 2.4% hits; AID 485313, 2010; further: % of control where 0% means no effect; nearly all actives have a fitted effect of over 60% in size
#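 NPC1 promoter–luciferase Huh7 cells; 24 h compound; luminescence.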
# SMN2 splice enh = qHTS Assay for Enhancers of SMN2 Splice Variant Expression; Potency, µM (titrated, usually from 46.1 µM), inactives show top-dose activity change, positive = activation, hits mostly activators; 210,000 compounds, 2.8% hits; HEK293 SMN2-luciferase splicing reporter, luminescence, 30-36 h; further: % of control where 0% means no effect; nearly all actives have a fitted effect of over 55% in size
#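 HEK293 cells carry an SMN2 […]–luciferase reporter in which exon 7 inclusion puts luciferase in frame. Cells were plated 10-12 h before compound addition, then incubated 30-36 h at 37C. ONE-Glo luminescence was read; sodium butyrate at 4.5 mM final served as control.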
# ELG1 genotox = qHTS screen for small molecules that induce genotoxicity in human embryonic kidney (HEK293T) cells expressing luciferase-tagged ELG1; HEK293T ELG1-luciferase reporter, luminescence, 16 h; Potency, µM (top dose mostly 46 µM), inactives show at the top dose activity change, positive = activation, actives largely listed as activators; 330,000 compounds, 1.3% hits; AID 504466, 2011; further: % of control where 0% means no effect; nearly all actives have a fitted effect of over 60% in size
#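 Quantitative HTS format in 1536-well plates. HEK293T ELG1-luciferase reporter cells receive test compound and are incubated 16 hr at 37 °C, 5% CO2; ONE-Glo added, 30 min room temperature, then luminescence read.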
# Rab9 prom act = qHTS Assay for Rab9 Promoter Activators. 320,000 compounds, 2.8% hits. Potency, µM (highest dose often 9.22 µM), without a hit: at the highest dose activation, negative = inhibition, usual class: activators. AID 485297, 2010. Huh7 Rab9 promoter-luciferase reporter, luminescence, 24 h; further: % of control where 0% means no effect; nearly all actives have a fitted effect of over 60% in size
#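 Luminescence from Amplite-detected luciferase (10 minutes, ambient) reports Rab9 promoter activation. Before that, stable Rab9-luciferase Huh7 cells (1500/well, reduced-serum OP-MEM I plus 10% FBS) were exposed to compound for 24 hours at 37C.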
# Active calls of the source: *; u = inconclusive; x = not tested or not shown. Rows were chosen to be rich in hits. Some 7.5% of all compounds tested hit in one or more screens of this group. The call rests on the fitted dose curve; in most records, active means well fitted curve in the direction sought with a large enough effect; inconclusive means small, poorly fitted or top-dose-only effect, or another doubt; inactive means no such curve, though single readings can be large; an effect the other way counts as inactive or inconclusive. Potency means the concentration at half of the fitted maximal effect.
SMILES,FLuc counter,KinaseGlo FLuc,NPC1 prom act,SMN2 splice enh,ELG1 genotox,Rab9 prom act
O=C1NC(=S)S/C1=C/c1ccc(Oc2cnccn2)cc1,21.3µM*,0.5%,14.9%,1.4%,2.4%,u
C(=N\Nc1nc(Nc2ccccc2)nc(N2CCOCC2)n1)/c1c[nH]c2ccccc12,4.26µM*,-0.8%,-1.1%,5.6%,-8.3%,-2.7%
Cc1ccc(NC(=O)CSc2ncc(S(=O)(=O)c3ccccc3)c(=O)[nH]2)cc1C,u,-2.0%,1.9%,-12.0%,-1.3%,-1.7%
O=C(NCCc1ccccc1)c1cc2ncc(Br)cn2n1,u,-1.6%,23.9%,u,16.4µM*,u
CCc1noc(C)c1C(=O)Nc1nc2c(F)cc(F)cc2s1,12µM*,x,22.7%,x,-0.5%,u
Nc1ccccc1C(=O)/C=C/c1ccccc1,x,-4.5%,x,4.9%,x,x
COCCCn1c(=N)c(C(=O)NC2CCCCC2)cc2c(=O)n3cc(C)ccc3nc21,-0.8%,x,x,-8.8%,x,x
O=C(Cn1c(=O)oc2ccccc21)NCc1ccc(Cl)cc1,2.0%,x,x,x,x,x
Cc1ccc(C)c(N2CCN(c3nc4ccccc4c4nc(CCn5nc(C)cc5C)nn34)CC2)c1,-0.6%,x,x,-2.8%,x,x
CC(NC(=O)CCCC1=NS(=O)(=O)c2ccccc2N1)c1ccccc1 (stereo unspecified),-1.6%,x,x,x,x,x
CCN(C(=O)COc1ncnc2scc(-c3ccc(F)cc3)c12)C1CCS(=O)(=O)C1 (stereo unspecified),3.9%,-1.9%,0.4%,6.6%,18.4µM*,12.8%
COc1ccc(/C=N/Nc2nccnc2Cl)cc1,2.69µM*,7.08µM*,1.26µM*,14.1µM*,1.46µM*,0.447µM*
Cc1ccc2c(c1)NC(=O)CC(c1ccccc1)=N2,12µM*,-7.0%,9.6%,u,13.1%,u
COc1cccc(C(=O)Nc2ccccc2C(=O)OCc2cc(=O)n3c(C)csc3n2)c1,-4.5%,x,x,x,x,x
Cc1[nH]n(-c2ccccc2)c(=O)c1CCOC(=O)c1cccc(C(F)(F)F)c1,4.9%,-1.5%,2.1%,-13.4%,0.6%,2.7%
Cc1nc2cc(-c3ccc(Br)cc3)[nH]n2c(=O)c1Cl,9.53µM*,x,u,x,16.4µM*,2.51µM*
COc1ccc(NC(=O)CSc2nnnn2C)cc1,0.6%,-3.9%,-0.9%,x,0.4%,-3.8%
COC(=O)[C@@]1(Cc2ccccc2)[C@H]2c3cc(C(=O)N(C)C)n(Cc4ccc(OC)c(OC)c4)c3C[C@H]2CN1C(=O)c1ccccc1,x,-2.6%,x,-7.9%,x,x
COc1ccc(CCNC(=O)c2cc3c(=O)oc4ccc(C)cc4c3s2)cc1OC,-0.4%,x,x,3.3%,x,x
Cc1csc2c(N3CCN(C(=O)Nc4ccc(OC(F)(F)F)cc4)CC3)ncnc12,-19.9%,x,-0.8%,x,-9.7%,0.6%
CC(=O)c1ccc(NC(=O)/C=C/c2ccc(C)cc2)cc1,u,10.5%,-5.2%,12.4%,10.3%,-7.8%
CC(=O)Nc1cccc(/C(C)=N/NC(=O)c2ccc(Cl)cc2Cl)c1,19µM*,-1.7%,2.7%,-26.4%,-0.6%,-6.0%
COc1ccccc1-c1cc(C(=O)NCc2ccccc2)no1,23.9µM*,-1.8%,-0.4%,-8.8%,-2.1%,-1.4%
COc1ccc(/C=C2\SC(=S)N(CCC(=O)Nc3cccc(C(=O)O)c3)C2=O)cc1,5.36µM*,x,18.4%,x,7.9%,2.4%
O=C(COC(=O)c1ccco1)Nc1ccc(Br)cc1,9.53µM*,9.5%,1.7%,-4.8%,-1.2%,2.9%
SMILES,FLuc counter,KinaseGlo FLuc,NPC1 prom act,SMN2 splice enh,ELG1 genotox,Rab9 prom act
CCCCCCN1C=CC(=C2C(=O)c3ccccc3C2=O)C=C1,0.213µM*,8.91µM*,u,x,0.184µM*,0.112µM*
CCCCC[C@H](O)/C=C/C=C\CCCCCCCCCC(=O)O,x,1.6%,x,-6.7%,x,x
COc1cccc(NC(=O)/C=C/c2ccco2)c1,10.7µM*,u,u,12.6µM*,u,2.51µM*
Cc1ccc(C(=O)N/N=C\c2ccc3c(c2)OCO3)cn1,16.9µM*,x,0.7%,x,6.5%,3.0%
CN(CC(=O)Nc1ccc(SC(F)F)cc1)C1CCCCC1,-2.7%,-1.4%,-3.2%,-5.0%,-7.1%,1.7%
CC(C)COc1ccc(/C(=N/O)c2ccccc2)cc1,16.9µM*,18.7%,20.1%,-13.5%,u,21.6%
C=CCn1c(=S)[nH]c2cc(-c3ccccc3)sc2c1=O,1.9µM*,x,24.7%,x,9.1%,19.3%
Cc1ccc(-c2noc(COc3ccc(Br)c(C)c3)n2)cc1,6.8%,x,x,6.1%,x,x
N/C(=N\OC(=O)COc1ccc(Br)cc1Cl)c1ccccn1,1.51µM*,-10.9%,2.82µM*,7.08µM*,2.59µM*,2.82µM*
CCOc1ccc(-n2cc(C(=O)Nc3ccccc3OCC)c3cc(OC)c(OC)cc3c2=O)cc1,0.4%,x,x,3.8%,x,x
COC(=O)c1ccc(COc2ccc3c(C)c(C)c(=O)oc3c2C)o1,4.78µM*,-1.1%,u,15.8%,6.8%,u
O=C(Nc1nc2ccccc2s1)c1c(F)cccc1Cl,23.9µM*,x,u,x,u,u
COc1cccc(NC(=O)CSc2ccccn2)c1,15.1µM*,11.5%,u,u,u,u
COCC1=C2c3ccccc3[C@H](C[N+](=O)[O-])C(C(=O)OC)(C(=O)OC)CC2C2C(=O)N(c3ccccc3)C(=O)C2C1 (stereo partly specified),x,1.0%,x,11.0%,x,x
CCOc1ccc(NC(=O)CNS(=O)(=O)c2ccc(Br)s2)cc1,-13.8%,x,x,-9.3%,x,x
COc1ccc(OC)c(Nc2ncnc3c2cnn3-c2cccc(C)c2)c1,-17.9%,-1.3%,-25.7%,u,0.1%,-10.2%
CCc1ccc(-c2cc(C(=O)N3N=C(C(F)F)CC3(O)C(F)F)c3ccccc3n2)cc1 (stereo unspecified),5.36µM*,-3.5%,20.6%,9.4%,0.1%,28.1%
COc1ccc(C(=O)O/N=C(\C)c2ccccc2)cc1,0.675µM*,12.6µM*,4.3%,-3.2%,1.8%,2.4%
Cc1ccc(OCC(=O)Nc2ccncc2)c(C)c1,12µM*,x,-4.1%,x,12.0%,3.7%
Cc1ccc2c3c(cccc13)-c1ccccc1C2=O,19µM*,2.2%,-0.1%,u,0.5%,-4.3%
